Sampled rows, rich in hits. Any-hit rate of the full collection: about 4.7%.
eIF4H FP inh: inhibitors of RNA binding by human eIF4H. Q15056. eIF4H fluorescence polarization binding assay. inhibition, % at 35 µM. 0.94% of 290,000 active. AID 2012;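 further: calls also rest on retests at 20 µM and on dose response follow-up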
PABP polyA inh: blocks human PABP binding to poly(A) RNA | fluorescence polarization | 1% of 290,000 active | AID 2014 | inhibition, % at 35 µM | P11940;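 further: calls also rest on retests at 20 µM and on dose response follow-up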
Target sequence (P11940 whole entry, looked up): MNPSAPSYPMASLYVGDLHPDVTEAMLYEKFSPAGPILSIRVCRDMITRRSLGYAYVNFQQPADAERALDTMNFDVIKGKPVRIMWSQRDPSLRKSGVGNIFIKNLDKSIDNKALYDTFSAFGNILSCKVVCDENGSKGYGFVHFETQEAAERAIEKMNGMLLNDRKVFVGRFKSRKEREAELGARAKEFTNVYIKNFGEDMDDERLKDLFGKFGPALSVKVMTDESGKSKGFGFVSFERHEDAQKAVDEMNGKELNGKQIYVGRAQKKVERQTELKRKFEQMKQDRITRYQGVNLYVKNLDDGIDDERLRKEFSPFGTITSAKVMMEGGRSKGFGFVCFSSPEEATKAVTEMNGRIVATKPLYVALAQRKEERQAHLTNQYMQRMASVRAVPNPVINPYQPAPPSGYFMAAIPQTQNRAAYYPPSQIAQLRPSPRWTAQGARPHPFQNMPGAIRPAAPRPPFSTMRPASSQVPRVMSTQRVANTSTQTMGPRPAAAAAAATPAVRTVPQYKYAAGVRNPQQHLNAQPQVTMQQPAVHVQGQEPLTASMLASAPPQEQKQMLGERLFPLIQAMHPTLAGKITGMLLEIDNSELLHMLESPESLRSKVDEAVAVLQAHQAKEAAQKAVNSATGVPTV
UBC9 SUMO inh: SUMOylation inhibition | P63279 | HTRF SUMOylation assay, SAE1/SAE2 + UBC9, in vitro | inhibition, % at 35 µM | 0.36% of 290,000 active | AID 2006; in the data active means inhibition above about 50%, passing the limit was not always enough; inconclusive means no clear call, values can overlap the other calls
ALR H2O2 inh: blocks human ALR sulfhydryl oxidase activity | purified ALR, DTT oxidation, H2O2 HRP-luminol luminescence | inhibition, % (concentration not given with the values) | 3.8% of 290,000 active;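 active means mean replicate inhibition above about 79%, with every replicate also reaching it, limit read from the data; inconclusive means only one of the two criteria met; inactive means mean below limit and not every replicate reaching it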
MLLE-PAM2 inh: inhibitors of microRNA-mediated deadenylation, human PABP1 MLLE binding; GST-MLLE / FITC-PAM2 fluorescence polarization; inhibition, % at 20 µM; P11940; 0.36% of 360,000 active; in the data active means inhibition above about 35%, passing the limit was not always enough;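 further: plate controls were DMSO wells with GST-MLLE for no effect and wells lacking GST-MLLE protein for full effect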
Efflux pump mplx: inhibitors of Candida antifungal efflux pumps expressed in yeast | inhibition, % at 10 µM | S. cerevisiae Candida pump triplex, Nile Red efflux | 0.44% of 330,000 active | AID 485275;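 active means plate passing quality check with inhibition over a set limit, or well fluorescence over plate mean plus 4 SD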;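 further: Nile Red retained in pooled yeast measured as flow cytometry median fluorescence; 0% = buffer negative control and 100% = Enniatin B positive control; higher means more Nile Red kept so more efflux inhibition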
* hit, by the source's call. Unless noted, how the calls were made is not given here.

What do the screens show for `O=C(COC(=O)C1CCCCC1)Nc1ccc(N2CCCCC2)cc1`?
eIF4H FP inh: 5; PABP polyA inh: 7; UBC9 SUMO inh: 8; ALR H2O2 inh: 88*; MLLE-PAM2 inh: 1; Efflux pump mplx: 0

Results for CCN(c1ccccc1)c1cc2ccccc2c(=O)[nH]1 ?
eIF4H FP inh: 11; PABP polyA inh: 7; UBC9 SUMO inh: 61*; ALR H2O2 inh: 45; MLLE-PAM2 inh: -8; Efflux pump mplx: 0

What do the screens show for `CC1CN2C(c3ccc([N+](=O)[O-])cc3)=CSC2=N1` (stereo not given)?
eIF4H FP inh: -4; PABP polyA inh: -9; UBC9 SUMO inh: 1; ALR H2O2 inh: 31; MLLE-PAM2 inh: 1; Efflux pump mplx: 0

What do the screens show for `CCOC(=O)c1c(C)[nH]c(C(=O)COC(=O)c2ccc(N3CCCC3=O)cc2)c1C`?
eIF4H FP inh: 6; PABP polyA inh: 3; UBC9 SUMO inh: -3; MLLE-PAM2 inh: -1; Efflux pump mplx: 0

How did COc1ccc(C(=O)NNC(=S)NC(=O)c2cc(-c3ccccc3)nc3ccccc23)cc1 do in these assays?
eIF4H FP inh: 5; PABP polyA inh: -5; UBC9 SUMO inh: -67; ALR H2O2 inh: -2; MLLE-PAM2 inh: 33; Efflux pump mplx: 0

What do the screens show for `CN1CCc2nc(SCC(=O)Nc3ccc(F)cc3)c(C#N)cc2C1`?
eIF4H FP inh: 9; PABP polyA inh: 4; UBC9 SUMO inh: 13; ALR H2O2 inh: 99*; Efflux pump mplx: 0

What do the screens show for `Cc1cc(NS(=O)(=O)c2ccc(Nc3nc(-c4ccc(O)cc4)cs3)cc2)no1`?
eIF4H FP inh: -9; PABP polyA inh: -2; UBC9 SUMO inh: 16; ALR H2O2 inh: 100*; MLLE-PAM2 inh: 23; Efflux pump mplx: 0

What do the screens show for `Cc1nc(-c2ccccc2)sc1-c1ccn[nH]1`?
eIF4H FP inh: inconclusive; PABP polyA inh: 64*; UBC9 SUMO inh: 12; MLLE-PAM2 inh: -3; Efflux pump mplx: 0

What do the screens show for `Nc1cc(N)cc(-c2nc3ccccc3[nH]2)c1`?
eIF4H FP inh: 2; PABP polyA inh: 8; UBC9 SUMO inh: -9; ALR H2O2 inh: 20; MLLE-PAM2 inh: -3; Efflux pump mplx: 0

What do the screens show for `CCc1nc2c(OCc3cc(Cl)cc(Cl)c3)cccn2c1N(C)C(=O)c1ccccc1F`?
MLLE-PAM2 inh: 9

Results for CCn1nc(C)cc1C(=O)N1CCCC(Nc2ccc(C(C)C)cc2)C1 (stereo not given) ?
eIF4H FP inh: -8; PABP polyA inh: 2; UBC9 SUMO inh: -8; MLLE-PAM2 inh: -2

Results for O=C(Nc1ccccc1)c1nnsc1S(=O)c1ccc(Cl)cc1 (stereo not given) ?
eIF4H FP inh: 1; PABP polyA inh: 8; UBC9 SUMO inh: 22; ALR H2O2 inh: 98*; MLLE-PAM2 inh: 32; Efflux pump mplx: 0

Results for O=C(CNS(=O)(=O)c1ccc([N+](=O)[O-])cc1)N/N=C\c1ccc(O)cc1 ?
eIF4H FP inh: -8; PABP polyA inh: -7; UBC9 SUMO inh: 17; ALR H2O2 inh: 99*; MLLE-PAM2 inh: 7; Efflux pump mplx: 0

Results for CN(C)c1ccc(CNS(=O)(=O)c2csc(C(N)=O)c2)cc1 ?
eIF4H FP inh: 94; PABP polyA inh: 6; UBC9 SUMO inh: 4; ALR H2O2 inh: 93*; MLLE-PAM2 inh: -17; Efflux pump mplx: 0

What do the screens show for `CC1=NN(c2ccc(C)cc2)C(=O)/C1=C/c1ccc(-c2cc([N+](=O)[O-])ccc2O)o1`?
eIF4H FP inh: 105*; PABP polyA inh: 69*; UBC9 SUMO inh: 24; MLLE-PAM2 inh: -10

Results for COCCCn1c(=O)/c(=C/c2ccccc2OC(F)F)s/c1=C(\C#N)C(=O)NCCOC ?
MLLE-PAM2 inh: -58

What do the screens show for `CC(=O)N1CC(=O)N=C1SCC(=O)Nc1nc(-c2ccccc2)c(-c2ccccc2)s1`?
eIF4H FP inh: 2; PABP polyA inh: 16; UBC9 SUMO inh: -31; ALR H2O2 inh: 99*; MLLE-PAM2 inh: -8; Efflux pump mplx: 0

How did O=c1c2ccccc2c2ccccc2c(=O)n1Nc1ccccc1 do in these assays?
MLLE-PAM2 inh: -7

Results for OC(c1ccc(F)c(F)c1)c1ncc(-c2cccc(F)c2)[nH]1 (stereo not given) ?
MLLE-PAM2 inh: -10

Screening results (PubChem BioAssay)
